# The full data set covers some 8,800 targets. This sample favours those with a hit. About 0.5% of all pairs of compound and target were hits. Unmarked numbers belong to inactive results.
# What was measured:
# Assay in all cases: log2 fold change, soluble protein after heating vs DMSO (PISA); higher = thermal stabilisation; K562 lysate, 10 uM; active = over 0.2 and 3.5 SD of the protein, either way, in both replicates (recomputed)
# ibrutinib = compound: C=CC(=O)N1CCC[C@@H](n2nc(-c3ccc(Oc4ccccc4)cc3)c3c(N)ncnc32)C1 [ibrutinib]
# Method in brief: (§1)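 To prepare the extract, K562 pellets were dounce-homogenised in PBS pH 7.4 with 1 mM MgCl2, giving crude material at 1 mg/mL protein. This was treated with 10 μM compound for 30 min, then heated in aliquots for 3 min over 48°C-58°C before pooling and addition of NP-40 to 0.5% at 4°C. Centrifugation at 21,000xg for 90 min left soluble protein in the supernatant, which TMTpro 16plex LC-MS/MS quantified with equalised channel sums. Results are log-two fold changes in thermal stability compared with solvent controls, from duplicates.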
# [1] = compound: CC(=O)c1cnc2ccc(-c3cc(Cl)c(O)c(Cl)c3)nc2c1N[C@H]1CC[C@H](CN(C)C)CC1
# Method in brief: as §1
# ralimetinib = compound: CC(C)(C)Cn1c(N)nc2ccc(-c3[nH]c(C(C)(C)C)nc3-c3ccc(F)cc3)nc21 [ralimetinib]
# Method in brief: as §1
# [2] = compound: CC(C)(O)CC(=O)NCCn1ccc2ncnc(Nc3ccc(Oc4cccc(C(F)(F)F)c4)c(Cl)c3)c21
# Method in brief: as §1
# [3] = compound: CC(C)C1=C2N=C(C=C(N2N=C1)NCC3=CC=CC=C3)NCCCCCCN
# Method in brief: as §1
# [4] = compound: CC1=C(C(CC(=O)N1)C2=CC=C(C=C2)C(F)(F)F)C(=O)NC3=C(C=C4C(=C3)C=NN4)F
# Method in brief: as §1
# [5] = compound: CC1=C(C2=C(C=C1)C(=O)C3=CC=CC=C3N2CCCN)C
# Method in brief: as §1
# [6] = compound: CC1=C(C=C(C=C1)NC(=O)C2=CC(=CC=C2)C(C)(C)C#N)NC3=CC4=C(C=C3)N=CN(C4=O)C
# Method in brief: as §1
# [7] = compound: CC1=C(C=C(C=C1)NC(=O)C2=CC(=CC=C2)N(C)C)NC(=O)C3=CC=C(C=C3)O
# Method in brief: as §1
# [8] = compound: CC1=CC=C(C=C1)SC2=C3C=C(SC3=CN=C2)C(=O)N
# Method in brief: as §1
# vemurafenib = compound: CCCS(=O)(=O)Nc1ccc(F)c(C(=O)c2c[nH]c3ncc(-c4ccc(Cl)cc4)cc23)c1F [vemurafenib]
# Method in brief: as §1
# [9] = compound: CCCS(=O)(=O)Nc1ccc(F)c(C(=O)c2c[nH]c3ncc(Cl)cc23)c1F
# Method in brief: as §1
# barasertib = compound: CCN(CCCOc1ccc2c(Nc3cc(CC(=O)Nc4cccc(F)c4)[nH]n3)ncnc2c1)CCOP(=O)(O)O [barasertib]
# Method in brief: as §1
# [10] = compound: CC[C@@H]1C(=O)N(C)c2cnc(Nc3ccc(C(=O)NC4CCN(C)CC4)cc3OC)nc2N1C1CCCC1
# Method in brief: as §1
# volasertib = compound: CC[C@@H]1C(=O)N(C)c2cnc(Nc3ccc(C(=O)N[C@H]4CC[C@H](N5CCN(CC6CC6)CC5)CC4)cc3OC)nc2N1C(C)C [volasertib]
# Method in brief: as §1
# [11] = compound: CCn1c(C(=O)N(C2CC2)C2CC2)cc2c3c(ncn3C)c(Nc3cc(C)n(C)n3)nc21
# Method in brief: as §1
# [12] = compound: CCn1cc(-c2ccnc3[nH]c(-c4cccc(CN(C)C)c4)cc23)c(-c2ccc(NC(=O)N(C)C)cc2)n1
# Method in brief: as §1
# [13] = compound: CN1CCC(CNc2ccc3ncc(-c4cccc(OC(F)(F)F)c4)n3n2)CC1
# Method in brief: as §1
# saracatinib = compound: CN1CCN(CCOc2cc(OC3CCOCC3)c3c(Nc4c(Cl)ccc5c4OCO5)ncnc3c2)CC1 [saracatinib]
# Method in brief: as §1
# sotrastaurin = compound: CN1CCN(c2nc(C3=C(c4c[nH]c5ccccc45)C(=O)NC3=O)c3ccccc3n2)CC1 [sotrastaurin]
# Method in brief: as §1
# Sequence of UniProt P49757 (P49757 whole entry, looked up): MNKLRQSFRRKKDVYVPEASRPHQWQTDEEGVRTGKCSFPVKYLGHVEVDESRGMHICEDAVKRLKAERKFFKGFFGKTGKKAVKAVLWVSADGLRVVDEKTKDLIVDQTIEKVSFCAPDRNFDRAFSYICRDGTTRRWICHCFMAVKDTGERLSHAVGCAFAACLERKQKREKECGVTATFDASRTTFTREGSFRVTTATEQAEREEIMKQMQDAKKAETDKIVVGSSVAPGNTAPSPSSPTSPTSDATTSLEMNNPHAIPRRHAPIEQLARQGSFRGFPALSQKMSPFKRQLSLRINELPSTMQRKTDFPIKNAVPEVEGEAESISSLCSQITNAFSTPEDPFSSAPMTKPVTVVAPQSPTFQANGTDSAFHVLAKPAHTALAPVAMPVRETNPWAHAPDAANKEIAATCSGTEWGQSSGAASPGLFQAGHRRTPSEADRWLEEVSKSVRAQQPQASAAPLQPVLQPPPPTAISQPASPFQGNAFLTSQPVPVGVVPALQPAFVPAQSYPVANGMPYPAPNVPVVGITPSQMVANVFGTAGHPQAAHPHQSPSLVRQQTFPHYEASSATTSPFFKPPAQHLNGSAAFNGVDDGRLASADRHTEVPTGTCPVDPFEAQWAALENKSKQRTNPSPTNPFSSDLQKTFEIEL
# Sequence of UniProt O96013 (O96013 whole entry, looked up): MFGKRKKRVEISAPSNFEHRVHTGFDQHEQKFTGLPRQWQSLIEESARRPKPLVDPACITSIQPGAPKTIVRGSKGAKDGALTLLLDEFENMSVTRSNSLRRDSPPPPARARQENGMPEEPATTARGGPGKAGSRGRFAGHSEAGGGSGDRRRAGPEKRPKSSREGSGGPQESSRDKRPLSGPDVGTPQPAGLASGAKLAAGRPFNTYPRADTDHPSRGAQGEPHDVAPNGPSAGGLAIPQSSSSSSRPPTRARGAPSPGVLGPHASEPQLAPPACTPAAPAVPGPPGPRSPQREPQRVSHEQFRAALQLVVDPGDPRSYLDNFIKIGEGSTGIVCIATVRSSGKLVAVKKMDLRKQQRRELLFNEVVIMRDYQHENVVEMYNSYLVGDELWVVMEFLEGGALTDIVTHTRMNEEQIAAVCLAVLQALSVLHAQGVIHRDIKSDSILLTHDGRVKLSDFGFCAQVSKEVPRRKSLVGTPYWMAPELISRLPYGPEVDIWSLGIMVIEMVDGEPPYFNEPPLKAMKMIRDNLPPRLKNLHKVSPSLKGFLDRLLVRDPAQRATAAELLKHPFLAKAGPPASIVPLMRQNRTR
# Sequence of UniProt Q8NC60 (Q8NC60 whole entry, looked up): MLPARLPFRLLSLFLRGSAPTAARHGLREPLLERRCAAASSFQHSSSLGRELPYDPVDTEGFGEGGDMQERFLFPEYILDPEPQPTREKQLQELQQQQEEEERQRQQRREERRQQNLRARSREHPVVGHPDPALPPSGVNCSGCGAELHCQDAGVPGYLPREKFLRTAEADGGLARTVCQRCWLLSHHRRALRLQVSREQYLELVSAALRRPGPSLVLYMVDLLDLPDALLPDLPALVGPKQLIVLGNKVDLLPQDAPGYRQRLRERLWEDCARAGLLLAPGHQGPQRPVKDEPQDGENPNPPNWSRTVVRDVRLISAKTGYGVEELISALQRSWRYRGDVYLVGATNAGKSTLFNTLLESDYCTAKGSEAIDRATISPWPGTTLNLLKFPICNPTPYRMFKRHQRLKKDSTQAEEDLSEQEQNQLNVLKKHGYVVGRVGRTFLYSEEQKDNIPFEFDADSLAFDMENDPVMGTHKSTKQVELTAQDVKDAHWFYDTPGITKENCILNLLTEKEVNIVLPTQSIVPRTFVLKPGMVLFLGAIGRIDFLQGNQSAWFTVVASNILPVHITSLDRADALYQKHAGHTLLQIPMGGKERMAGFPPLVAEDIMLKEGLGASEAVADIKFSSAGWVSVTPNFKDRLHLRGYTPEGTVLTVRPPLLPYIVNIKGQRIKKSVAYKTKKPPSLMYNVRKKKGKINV
# Sequence of UniProt Q9Y639 (Q9Y639 whole entry, looked up): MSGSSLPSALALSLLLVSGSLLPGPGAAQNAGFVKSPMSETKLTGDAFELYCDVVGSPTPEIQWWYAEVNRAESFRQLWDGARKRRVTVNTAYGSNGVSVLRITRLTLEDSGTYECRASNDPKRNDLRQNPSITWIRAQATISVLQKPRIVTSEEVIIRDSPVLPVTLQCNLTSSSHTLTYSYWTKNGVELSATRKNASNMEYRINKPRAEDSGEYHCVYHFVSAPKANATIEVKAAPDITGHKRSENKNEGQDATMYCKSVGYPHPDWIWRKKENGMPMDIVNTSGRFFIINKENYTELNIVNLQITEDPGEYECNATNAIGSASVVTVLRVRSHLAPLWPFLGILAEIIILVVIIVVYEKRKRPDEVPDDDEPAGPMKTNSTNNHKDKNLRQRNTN
# Sequence of UniProt Q86XI2 (Q86XI2 whole entry, looked up): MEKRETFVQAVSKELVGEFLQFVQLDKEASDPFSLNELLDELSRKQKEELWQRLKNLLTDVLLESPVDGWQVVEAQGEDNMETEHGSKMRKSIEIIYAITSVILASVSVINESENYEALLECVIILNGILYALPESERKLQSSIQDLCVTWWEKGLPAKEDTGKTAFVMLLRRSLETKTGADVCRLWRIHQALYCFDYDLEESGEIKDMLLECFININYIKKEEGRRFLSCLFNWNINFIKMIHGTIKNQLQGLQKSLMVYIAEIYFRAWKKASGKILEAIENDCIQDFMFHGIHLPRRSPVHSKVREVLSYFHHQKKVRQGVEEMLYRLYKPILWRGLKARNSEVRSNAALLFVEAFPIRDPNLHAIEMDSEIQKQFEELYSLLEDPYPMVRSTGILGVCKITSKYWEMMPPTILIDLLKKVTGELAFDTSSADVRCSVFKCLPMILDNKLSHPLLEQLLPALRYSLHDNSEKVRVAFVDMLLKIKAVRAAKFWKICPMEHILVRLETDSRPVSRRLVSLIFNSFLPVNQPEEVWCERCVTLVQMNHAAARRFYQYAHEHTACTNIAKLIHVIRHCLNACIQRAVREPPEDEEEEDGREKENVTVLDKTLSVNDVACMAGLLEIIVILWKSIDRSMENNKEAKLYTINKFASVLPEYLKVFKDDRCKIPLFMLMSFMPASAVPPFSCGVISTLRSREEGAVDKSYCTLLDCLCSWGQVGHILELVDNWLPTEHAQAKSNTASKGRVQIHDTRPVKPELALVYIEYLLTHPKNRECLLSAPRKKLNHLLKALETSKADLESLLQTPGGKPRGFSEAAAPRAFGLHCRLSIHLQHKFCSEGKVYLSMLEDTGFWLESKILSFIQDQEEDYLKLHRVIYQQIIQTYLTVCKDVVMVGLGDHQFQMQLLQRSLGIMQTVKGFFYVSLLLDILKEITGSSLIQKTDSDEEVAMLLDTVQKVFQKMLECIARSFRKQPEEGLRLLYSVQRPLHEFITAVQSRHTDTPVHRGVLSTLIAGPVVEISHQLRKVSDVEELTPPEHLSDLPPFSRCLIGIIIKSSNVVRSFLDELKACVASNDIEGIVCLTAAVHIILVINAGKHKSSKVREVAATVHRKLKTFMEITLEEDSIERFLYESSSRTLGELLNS
# Sequence of UniProt P42695 (P42695 whole entry, looked up): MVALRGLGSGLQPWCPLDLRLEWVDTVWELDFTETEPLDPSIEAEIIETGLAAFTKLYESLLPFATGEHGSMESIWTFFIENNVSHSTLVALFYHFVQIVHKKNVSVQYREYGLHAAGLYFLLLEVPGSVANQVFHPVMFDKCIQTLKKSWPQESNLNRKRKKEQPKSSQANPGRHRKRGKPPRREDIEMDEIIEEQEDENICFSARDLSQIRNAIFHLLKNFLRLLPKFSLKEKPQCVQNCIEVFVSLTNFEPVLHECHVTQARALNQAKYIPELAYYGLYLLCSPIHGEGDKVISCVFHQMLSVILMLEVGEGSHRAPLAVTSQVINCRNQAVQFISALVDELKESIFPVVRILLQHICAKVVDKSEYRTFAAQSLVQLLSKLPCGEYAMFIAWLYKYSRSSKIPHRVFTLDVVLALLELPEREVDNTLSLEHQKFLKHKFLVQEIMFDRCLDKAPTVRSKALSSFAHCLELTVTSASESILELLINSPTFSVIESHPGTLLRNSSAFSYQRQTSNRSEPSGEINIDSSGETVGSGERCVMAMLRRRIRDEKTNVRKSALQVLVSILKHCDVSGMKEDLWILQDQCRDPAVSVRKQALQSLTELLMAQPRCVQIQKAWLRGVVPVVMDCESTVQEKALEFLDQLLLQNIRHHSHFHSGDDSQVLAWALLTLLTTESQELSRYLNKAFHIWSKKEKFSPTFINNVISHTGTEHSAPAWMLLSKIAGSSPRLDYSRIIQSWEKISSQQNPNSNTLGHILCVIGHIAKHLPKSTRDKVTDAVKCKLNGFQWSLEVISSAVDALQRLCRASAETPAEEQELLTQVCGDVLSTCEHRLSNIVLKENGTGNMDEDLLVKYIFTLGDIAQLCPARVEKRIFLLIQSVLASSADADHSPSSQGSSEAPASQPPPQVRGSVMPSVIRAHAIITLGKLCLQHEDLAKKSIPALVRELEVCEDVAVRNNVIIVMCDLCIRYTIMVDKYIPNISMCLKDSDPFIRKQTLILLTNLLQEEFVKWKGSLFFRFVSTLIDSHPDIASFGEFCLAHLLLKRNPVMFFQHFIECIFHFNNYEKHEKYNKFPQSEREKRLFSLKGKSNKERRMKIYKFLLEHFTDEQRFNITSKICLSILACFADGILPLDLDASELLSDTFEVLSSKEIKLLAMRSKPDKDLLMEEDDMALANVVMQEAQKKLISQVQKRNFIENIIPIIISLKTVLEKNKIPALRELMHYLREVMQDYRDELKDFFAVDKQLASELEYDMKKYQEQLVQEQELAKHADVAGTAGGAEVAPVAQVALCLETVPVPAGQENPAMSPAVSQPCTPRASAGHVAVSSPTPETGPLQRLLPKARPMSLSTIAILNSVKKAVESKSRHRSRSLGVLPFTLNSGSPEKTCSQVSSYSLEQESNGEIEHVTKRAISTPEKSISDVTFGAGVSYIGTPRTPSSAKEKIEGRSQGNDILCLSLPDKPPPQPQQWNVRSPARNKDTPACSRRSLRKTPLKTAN
Target,log2 fold change (ibrutinib),log2 fold change [1],log2 fold change (ralimetinib),log2 fold change [2],log2 fold change [3],log2 fold change [4],log2 fold change [5],log2 fold change [6],log2 fold change [7],log2 fold change [8],log2 fold change (vemurafenib),log2 fold change [9],log2 fold change (barasertib),log2 fold change [10],log2 fold change (volasertib),log2 fold change [11],log2 fold change [12],log2 fold change [13],log2 fold change (saracatinib),log2 fold change (sotrastaurin)
NOA1 (UniProt Q8NC60),-0.024,-0.025,0.002,0.034,0.005,-0.064,-0.02,0.002,-0.001,0.02,0.041,-0.009,0.043,0.029,-0.024,-0.083,-0.229,0.028,0.016,0.037
NUCB2 (UniProt P80303),0.025,0.002,-0.023,0.01,0.009,0.04,-0.006,0,-0.015,-0.014,0.01,-0.009,-0.004,0.052,0.022,-0.008,0.338 (active),-0.084,0.015,-0.026
NUP160 (UniProt Q12769),0.063,-0.007,0.062,0.017,-0.021,0.01,0.005,0.012,-0.021,0.001,-0.039,0.02,0.052,-0.106,-0.105,0.043,0.057,-0.058,0.043,-0.01
MTOR (UniProt P42345),-0.016,0.001,0.018,-0.005,-0.043,0.02,0.019,0.031,0.058,-0.013,0.026,0.015,0.052,-0.045,-0.044,-0.006,-0.04,-0.031,0.005,0.03
NUMB (UniProt P49757),0.03,0.005,0.021,-0.055,0.003,-0.007,-0.015,0.081,0.004,-0.005,0.001,0.001,0.028,0.06,-0.015,0.008,0.055,-0.061,0.024,-0.134
NEK7 (UniProt Q8TDX7),0.041,-0.041,0.063,-0.016,0.034,-0.015,-0.048,-0.043,0.053,0.002,0.086,0.024,0.002,-0.006,-0.091,-0.025,-0.13,0.041,0.013,0.04
PAK4 (UniProt O96013),0.049,0.372,-0.016,-0.001,-0.102,0.023,-0.087,-0.064,-0.012,0.034,-0.016,-0.06,-0.005,-0.131,-0.134,0.259,0.02,0.3,-0.018,0.063
MYH11 isoform 2 (UniProt P35749),-0.051,-0.011,-0.094,-0.043,0.013,-0.019,-0.007,-0.043,0,-0.004,0.027,0.016,0.016,-0.011,-0.025,0.091,0.25 (active),-0.033,0.029,0.002
NCAPG2 (UniProt Q86XI2),0.012,-0.029,0.018,0.006,-0.009,0.015,0.05,-0.017,0.001,-0.002,0.015,0.044,0.016,-0.055,-0.006,0.025,-0.139,0.074,0.027,0.027
NARF (UniProt Q9UHQ1),0.004,0.044,-0.007,-0.013,-0.013,-0.007,-0.011,-0.013,-0.008,-0.113,0.035,0.035,0.028,0.011,0.135,-0.025,-0.055,0.014,0.023,0.049
MRPS31 (UniProt Q92665),-0.01,-0.039,-0.006,-0.006,0,-0.01,-0.071,-0.006,-0.022,-0.006,0.043,-0.001,-0.011,0.041,-0.004,-0.026,-0.046,0.034,0.014,0.021
PAK1 (UniProt Q13153),0.067,-0.011,0.001,0.004,-0.108,-0.003,-0.018,0.041,0.008,0.009,-0.013,0.001,-0.001,-0.002,0.023,-0.011,0.013,0.06,0,-0.054
NPTN (UniProt Q9Y639),0.069,0.026,0.042,-0.009,0.007,-0.02,-0.015,0.038,0.004,-0.046,-0.028,-0.042,0.007,0.032,-0.038,-0.017,-0.019,0.052,0.02,-0.016
NUDT4 isoform 2 (UniProt Q9NZJ9),-0.006,0.002,0.035,-0.044,-0.006,0.016,-0.054,0.034,0.024,-0.024,0.009,0.021,-0.05,0.013,0.005,-0.018,-0.068,0.058,0.076,0
NADK2 (UniProt Q4G0N4),-0.017,-0.006,0.005,-0.03,-0.02,-0.007,0.008,0.024,0.023,0.042,0.024,-0.013,0.034,0.078,0.008,-0.016,-0.019,0.02,-0.035,-0.036
NCAPD3 (UniProt P42695),0.001,-0.017,0.043,-0.019,-0.008,0.007,-0.024,-0.012,0.036,-0.012,-0.032,0.047,0.06,-0.013,-0.088,0.035,0.068,-0.015,0.008,0.003
